Article PMC7862700, “An all-to-all approach to the identification of sequence-specific readers for epigenetic DNA modifications on cytosine”

Assays:
Experiment in all cases: DAPPL (digital affinity profiling via proximity ligation, sequencing); 10 mM Tris-HCl pH 7.5, 50 mM NaCl, 1 mM DTT, 4% glycerol, room temperature, 30 min; GST-TFs on glutathione beads, 16-mer random dsDNA library, 0.1% formaldehyde crosslink after washing; high values mean tight binding
FEV = target: T1, FEV (Homo sapiens, UniProt Q99581 1-238); settings: protein: recombinant; tags: N-terminal GST; dsDNA, one strand shown
T1 sequence: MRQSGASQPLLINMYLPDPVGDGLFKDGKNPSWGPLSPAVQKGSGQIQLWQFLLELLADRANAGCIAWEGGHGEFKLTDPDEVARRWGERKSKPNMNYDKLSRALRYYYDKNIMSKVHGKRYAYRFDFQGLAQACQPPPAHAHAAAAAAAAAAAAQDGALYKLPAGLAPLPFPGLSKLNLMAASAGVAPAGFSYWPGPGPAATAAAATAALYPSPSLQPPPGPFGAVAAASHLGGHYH
How it was run: (§1)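 GST fusions of human transcription factors were expressed in yeast and captured with glutathione beads. Once given DNA barcodes and pooled alongside a tag-only sample, they were incubated for 30 min at room temperature with 200 nmole of a random double-stranded 16-mer DNA library in Tris/NaCl/DTT/glycerol buffer, then washed, crosslinked (0.1% formaldehyde), proximity-ligated, PCR-amplified and sequenced on an Illumina NextSeq500. The binding signal of each hexamer is its read frequency for a factor divided by its frequency for the tag-only sample.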

ETV5 = ETV5 (Homo sapiens, UniProt P41161 1-510); settings: protein: recombinant; tags: N-terminal GST; dsDNA, one strand shown
How it was run: as §1

HSF1 = HSF1 (Homo sapiens, UniProt Q00613 1-529); settings: protein: recombinant; tags: N-terminal GST; chain copies: 3; dsDNA, one strand shown
How it was run: as §1

SPIC = target: T2, SPIC (Homo sapiens, UniProt Q8N5J4 1-248); settings: protein: recombinant; tags: N-terminal GST; dsDNA, one strand shown
T2 sequence: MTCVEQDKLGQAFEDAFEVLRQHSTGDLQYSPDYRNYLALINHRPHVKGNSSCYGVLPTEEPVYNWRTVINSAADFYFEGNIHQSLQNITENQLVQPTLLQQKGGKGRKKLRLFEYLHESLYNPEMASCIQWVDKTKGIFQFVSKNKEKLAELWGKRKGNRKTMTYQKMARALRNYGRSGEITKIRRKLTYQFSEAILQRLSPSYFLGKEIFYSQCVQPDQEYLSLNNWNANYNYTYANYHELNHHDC
How it was run: as §1

ELF4 = ELF4 (Homo sapiens, UniProt Q99607 1-663); settings: protein: recombinant; tags: N-terminal GST; dsDNA, one strand shown
How it was run: as §1

ELK4 = target: T3, ELK4 (Homo sapiens, UniProt P28324-2 1-405); settings: protein: recombinant; tags: N-terminal GST; dsDNA, one strand shown
T3 sequence: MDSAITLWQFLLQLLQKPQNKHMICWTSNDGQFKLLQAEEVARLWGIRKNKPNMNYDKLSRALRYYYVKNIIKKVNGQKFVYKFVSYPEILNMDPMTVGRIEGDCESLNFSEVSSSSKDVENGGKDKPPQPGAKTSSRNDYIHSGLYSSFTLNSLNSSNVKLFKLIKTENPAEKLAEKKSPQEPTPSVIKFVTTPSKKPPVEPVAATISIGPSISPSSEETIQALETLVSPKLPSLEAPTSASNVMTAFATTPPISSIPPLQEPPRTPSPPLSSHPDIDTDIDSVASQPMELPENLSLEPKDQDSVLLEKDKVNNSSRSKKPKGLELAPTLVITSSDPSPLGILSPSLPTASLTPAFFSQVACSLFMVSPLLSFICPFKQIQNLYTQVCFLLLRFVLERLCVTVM
How it was run: as §1

ETV2 = target: T4, ETV2 (Homo sapiens, UniProt O00321 1-342); settings: protein: recombinant; tags: N-terminal GST; dsDNA, one strand shown
T4 sequence: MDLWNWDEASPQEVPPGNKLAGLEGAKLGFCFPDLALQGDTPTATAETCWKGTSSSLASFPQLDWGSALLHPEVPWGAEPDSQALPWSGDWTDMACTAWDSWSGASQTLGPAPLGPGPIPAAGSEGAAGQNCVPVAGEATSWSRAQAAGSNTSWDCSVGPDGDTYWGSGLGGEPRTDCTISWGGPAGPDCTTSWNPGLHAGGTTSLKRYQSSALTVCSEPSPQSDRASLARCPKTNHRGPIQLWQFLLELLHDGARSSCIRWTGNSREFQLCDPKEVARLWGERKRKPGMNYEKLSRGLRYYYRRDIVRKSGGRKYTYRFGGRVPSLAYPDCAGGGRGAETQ
How it was run: as §1

ELF3 = target: T5, ELF3 (Homo sapiens, UniProt P78545 1-371); settings: protein: recombinant; tags: N-terminal GST; dsDNA, one strand shown
T5 sequence: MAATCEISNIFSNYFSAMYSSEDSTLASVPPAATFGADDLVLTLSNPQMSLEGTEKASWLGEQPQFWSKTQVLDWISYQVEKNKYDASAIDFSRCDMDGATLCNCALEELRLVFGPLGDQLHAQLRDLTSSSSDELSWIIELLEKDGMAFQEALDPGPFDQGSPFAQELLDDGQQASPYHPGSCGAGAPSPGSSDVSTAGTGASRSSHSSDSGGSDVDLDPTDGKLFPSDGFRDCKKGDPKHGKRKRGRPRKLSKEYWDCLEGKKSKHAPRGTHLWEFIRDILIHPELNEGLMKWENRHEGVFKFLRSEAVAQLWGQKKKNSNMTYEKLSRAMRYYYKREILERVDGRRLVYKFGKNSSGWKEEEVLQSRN
How it was run: as §1

CRX = CRX (Homo sapiens, UniProt O43186 1-299); settings: protein: recombinant; tags: N-terminal GST; dsDNA, one strand shown
How it was run: as §1

ETV1 = ETV1 (Homo sapiens, UniProt P50549 1-477); settings: protein: recombinant; tags: N-terminal GST; dsDNA, one strand shown
How it was run: as §1

ERF = target: T6, ERF (Homo sapiens, UniProt P50548 1-548); settings: protein: recombinant; tags: N-terminal GST; dsDNA, one strand shown
T6 sequence: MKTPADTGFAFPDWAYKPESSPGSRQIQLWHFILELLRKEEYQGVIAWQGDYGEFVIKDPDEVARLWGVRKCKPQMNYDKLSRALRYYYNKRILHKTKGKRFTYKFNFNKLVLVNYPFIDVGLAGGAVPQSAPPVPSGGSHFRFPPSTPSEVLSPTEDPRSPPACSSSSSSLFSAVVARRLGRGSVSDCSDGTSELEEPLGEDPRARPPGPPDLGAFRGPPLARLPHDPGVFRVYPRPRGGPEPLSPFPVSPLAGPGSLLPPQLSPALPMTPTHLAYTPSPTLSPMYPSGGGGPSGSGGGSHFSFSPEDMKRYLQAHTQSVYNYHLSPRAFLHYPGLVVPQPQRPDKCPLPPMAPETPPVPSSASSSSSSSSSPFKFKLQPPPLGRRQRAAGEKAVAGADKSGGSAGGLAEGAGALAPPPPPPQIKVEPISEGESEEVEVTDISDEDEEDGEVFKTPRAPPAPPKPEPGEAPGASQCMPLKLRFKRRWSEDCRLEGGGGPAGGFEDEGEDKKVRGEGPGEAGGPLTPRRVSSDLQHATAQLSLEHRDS
How it was run: as §1

ETV3L = target: T7, ETV3L (Homo sapiens, UniProt Q6ZN32 1-361); settings: protein: recombinant; tags: N-terminal GST; dsDNA, one strand shown
T7 sequence: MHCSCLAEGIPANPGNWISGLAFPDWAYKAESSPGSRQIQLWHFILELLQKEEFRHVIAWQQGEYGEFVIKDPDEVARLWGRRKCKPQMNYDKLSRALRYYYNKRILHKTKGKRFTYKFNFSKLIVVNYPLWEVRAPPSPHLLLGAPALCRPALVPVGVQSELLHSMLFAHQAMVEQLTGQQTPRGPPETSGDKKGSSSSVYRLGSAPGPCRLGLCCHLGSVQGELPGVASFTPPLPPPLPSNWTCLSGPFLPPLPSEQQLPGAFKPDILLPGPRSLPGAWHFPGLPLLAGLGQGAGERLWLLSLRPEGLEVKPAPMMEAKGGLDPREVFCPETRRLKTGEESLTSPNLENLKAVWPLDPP
How it was run: as §1

ETS2 = target: T8, ETS2 (Homo sapiens, UniProt P15036 1-469); settings: protein: recombinant; tags: N-terminal GST; dsDNA, one strand shown
T8 sequence: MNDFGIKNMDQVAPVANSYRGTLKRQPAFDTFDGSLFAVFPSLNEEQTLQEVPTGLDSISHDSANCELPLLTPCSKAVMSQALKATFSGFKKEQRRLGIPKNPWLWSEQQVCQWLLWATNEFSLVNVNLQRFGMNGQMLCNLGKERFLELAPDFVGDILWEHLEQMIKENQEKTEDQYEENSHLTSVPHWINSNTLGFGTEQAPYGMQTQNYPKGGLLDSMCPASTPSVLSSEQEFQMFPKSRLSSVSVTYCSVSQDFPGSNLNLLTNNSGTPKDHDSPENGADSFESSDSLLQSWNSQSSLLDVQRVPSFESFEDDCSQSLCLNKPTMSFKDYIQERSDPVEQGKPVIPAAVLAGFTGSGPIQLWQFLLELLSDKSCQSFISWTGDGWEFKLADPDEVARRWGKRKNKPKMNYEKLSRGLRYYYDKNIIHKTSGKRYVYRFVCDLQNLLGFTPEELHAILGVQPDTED
How it was run: as §1

SPDEF = target: T9, SPDEF (Homo sapiens, UniProt O95238 1-335); settings: protein: recombinant; tags: N-terminal GST; dsDNA, one strand shown
T9 sequence: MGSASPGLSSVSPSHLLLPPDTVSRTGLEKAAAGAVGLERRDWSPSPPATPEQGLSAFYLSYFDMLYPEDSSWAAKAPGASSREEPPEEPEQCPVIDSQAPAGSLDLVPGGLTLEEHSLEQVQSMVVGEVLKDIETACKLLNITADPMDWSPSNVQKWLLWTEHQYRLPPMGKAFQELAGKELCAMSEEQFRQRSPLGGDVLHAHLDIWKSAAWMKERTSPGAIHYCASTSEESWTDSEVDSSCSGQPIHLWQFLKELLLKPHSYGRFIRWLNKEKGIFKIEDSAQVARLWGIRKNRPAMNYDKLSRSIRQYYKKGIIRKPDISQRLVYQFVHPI
How it was run: as §1

ETV7 = target: T10, ETV7 (Homo sapiens, UniProt Q9Y603 1-341); settings: protein: recombinant; tags: N-terminal GST; dsDNA, one strand shown
T10 sequence: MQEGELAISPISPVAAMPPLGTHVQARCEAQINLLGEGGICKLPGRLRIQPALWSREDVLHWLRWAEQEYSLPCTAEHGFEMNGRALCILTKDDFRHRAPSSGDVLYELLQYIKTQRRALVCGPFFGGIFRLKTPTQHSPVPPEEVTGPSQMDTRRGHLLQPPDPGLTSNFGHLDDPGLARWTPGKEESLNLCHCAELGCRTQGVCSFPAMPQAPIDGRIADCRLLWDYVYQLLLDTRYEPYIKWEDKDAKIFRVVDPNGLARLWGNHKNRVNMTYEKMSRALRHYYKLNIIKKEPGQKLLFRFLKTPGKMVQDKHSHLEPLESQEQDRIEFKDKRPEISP
How it was run: as §1

ELF5 = target: T11, ELF5 (Homo sapiens, UniProt Q9UKW6-2 1-255); settings: protein: recombinant; tags: N-terminal GST; dsDNA, one strand shown
T11 sequence: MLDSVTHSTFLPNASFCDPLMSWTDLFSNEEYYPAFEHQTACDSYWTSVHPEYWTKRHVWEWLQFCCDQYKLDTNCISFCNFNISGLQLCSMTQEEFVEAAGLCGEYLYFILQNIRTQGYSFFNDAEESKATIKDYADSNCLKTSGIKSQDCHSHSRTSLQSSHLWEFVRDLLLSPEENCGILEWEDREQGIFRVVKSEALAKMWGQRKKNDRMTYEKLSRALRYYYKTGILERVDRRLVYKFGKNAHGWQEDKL
How it was run: as §1

ETV3 = target: T12, ETV3 (Homo sapiens, UniProt P41162-2 1-143); settings: protein: recombinant; tags: N-terminal GST; dsDNA, one strand shown
T12 sequence: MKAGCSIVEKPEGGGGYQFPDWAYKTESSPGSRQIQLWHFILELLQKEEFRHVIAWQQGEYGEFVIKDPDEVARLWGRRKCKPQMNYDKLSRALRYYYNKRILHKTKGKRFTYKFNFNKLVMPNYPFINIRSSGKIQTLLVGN
How it was run: as §1

ETV6 = ETV6 (Homo sapiens, UniProt P41212 1-452); settings: protein: recombinant; tags: N-terminal GST; dsDNA, one strand shown
How it was run: as §1

Chain of ETV6 (P41212 whole entry): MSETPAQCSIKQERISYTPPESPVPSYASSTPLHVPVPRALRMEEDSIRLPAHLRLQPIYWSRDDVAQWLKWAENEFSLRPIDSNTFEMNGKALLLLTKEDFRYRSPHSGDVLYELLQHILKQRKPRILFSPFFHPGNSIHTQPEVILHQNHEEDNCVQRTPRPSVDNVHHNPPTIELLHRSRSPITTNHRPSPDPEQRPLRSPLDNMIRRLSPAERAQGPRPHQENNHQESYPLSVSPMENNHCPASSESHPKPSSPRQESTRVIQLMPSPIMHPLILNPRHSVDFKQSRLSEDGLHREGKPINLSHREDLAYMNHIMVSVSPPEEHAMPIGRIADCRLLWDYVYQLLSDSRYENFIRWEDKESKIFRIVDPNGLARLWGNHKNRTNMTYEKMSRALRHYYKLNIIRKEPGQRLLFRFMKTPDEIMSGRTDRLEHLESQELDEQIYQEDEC
Chain of ETV5 (P41161 whole entry): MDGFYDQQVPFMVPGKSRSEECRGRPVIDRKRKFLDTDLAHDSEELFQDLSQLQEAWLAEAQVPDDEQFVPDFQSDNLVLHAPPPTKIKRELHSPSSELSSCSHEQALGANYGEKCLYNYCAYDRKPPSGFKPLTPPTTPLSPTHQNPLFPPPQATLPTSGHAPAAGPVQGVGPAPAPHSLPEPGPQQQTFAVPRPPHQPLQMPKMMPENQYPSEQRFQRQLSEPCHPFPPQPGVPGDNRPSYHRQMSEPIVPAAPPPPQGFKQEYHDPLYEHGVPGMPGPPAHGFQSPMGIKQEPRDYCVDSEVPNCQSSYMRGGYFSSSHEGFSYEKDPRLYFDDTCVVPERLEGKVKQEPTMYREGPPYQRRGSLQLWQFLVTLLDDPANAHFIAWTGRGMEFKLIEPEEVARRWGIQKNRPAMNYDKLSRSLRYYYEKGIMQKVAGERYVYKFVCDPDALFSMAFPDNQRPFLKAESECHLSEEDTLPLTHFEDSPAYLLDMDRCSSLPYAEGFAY
Chain of ELF4 (Q99607 whole entry): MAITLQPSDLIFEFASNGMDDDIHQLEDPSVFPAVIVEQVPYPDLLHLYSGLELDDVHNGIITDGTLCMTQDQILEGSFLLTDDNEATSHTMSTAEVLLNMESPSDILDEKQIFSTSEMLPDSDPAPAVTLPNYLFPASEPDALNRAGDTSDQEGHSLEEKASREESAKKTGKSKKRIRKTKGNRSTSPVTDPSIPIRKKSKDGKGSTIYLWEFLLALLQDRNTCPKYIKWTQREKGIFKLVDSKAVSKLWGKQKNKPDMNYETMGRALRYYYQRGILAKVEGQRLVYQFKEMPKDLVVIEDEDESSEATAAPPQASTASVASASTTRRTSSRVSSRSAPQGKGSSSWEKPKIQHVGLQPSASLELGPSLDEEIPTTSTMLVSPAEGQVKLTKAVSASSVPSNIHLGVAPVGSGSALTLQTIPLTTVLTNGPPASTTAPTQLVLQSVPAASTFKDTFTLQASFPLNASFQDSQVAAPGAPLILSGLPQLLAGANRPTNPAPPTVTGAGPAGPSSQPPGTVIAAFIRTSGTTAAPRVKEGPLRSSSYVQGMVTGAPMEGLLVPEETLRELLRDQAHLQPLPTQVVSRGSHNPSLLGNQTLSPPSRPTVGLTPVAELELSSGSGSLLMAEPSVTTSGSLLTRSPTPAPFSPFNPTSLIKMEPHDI
Chain of CRX (O43186 whole entry): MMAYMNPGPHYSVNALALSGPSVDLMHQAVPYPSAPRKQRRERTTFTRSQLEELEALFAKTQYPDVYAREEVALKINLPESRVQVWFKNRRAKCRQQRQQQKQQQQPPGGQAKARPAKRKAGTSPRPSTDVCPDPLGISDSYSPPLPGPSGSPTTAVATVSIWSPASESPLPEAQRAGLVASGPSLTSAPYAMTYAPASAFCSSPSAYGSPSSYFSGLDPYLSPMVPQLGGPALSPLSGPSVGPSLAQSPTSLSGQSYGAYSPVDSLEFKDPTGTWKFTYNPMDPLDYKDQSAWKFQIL
Chain of ETV1 (P50549 whole entry): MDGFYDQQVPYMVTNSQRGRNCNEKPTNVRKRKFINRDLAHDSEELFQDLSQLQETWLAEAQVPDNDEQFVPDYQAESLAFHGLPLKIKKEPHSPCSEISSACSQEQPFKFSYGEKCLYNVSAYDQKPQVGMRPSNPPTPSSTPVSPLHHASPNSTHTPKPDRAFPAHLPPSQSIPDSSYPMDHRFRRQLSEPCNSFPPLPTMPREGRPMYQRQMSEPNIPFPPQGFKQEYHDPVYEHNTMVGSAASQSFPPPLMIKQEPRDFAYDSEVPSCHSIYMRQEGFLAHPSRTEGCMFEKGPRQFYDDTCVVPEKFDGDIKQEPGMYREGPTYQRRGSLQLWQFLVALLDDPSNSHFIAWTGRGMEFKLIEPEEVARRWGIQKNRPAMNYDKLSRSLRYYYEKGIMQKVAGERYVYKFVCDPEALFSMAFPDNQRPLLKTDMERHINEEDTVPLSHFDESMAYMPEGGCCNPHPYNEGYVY
Chain of HSF1 (Q00613 whole entry): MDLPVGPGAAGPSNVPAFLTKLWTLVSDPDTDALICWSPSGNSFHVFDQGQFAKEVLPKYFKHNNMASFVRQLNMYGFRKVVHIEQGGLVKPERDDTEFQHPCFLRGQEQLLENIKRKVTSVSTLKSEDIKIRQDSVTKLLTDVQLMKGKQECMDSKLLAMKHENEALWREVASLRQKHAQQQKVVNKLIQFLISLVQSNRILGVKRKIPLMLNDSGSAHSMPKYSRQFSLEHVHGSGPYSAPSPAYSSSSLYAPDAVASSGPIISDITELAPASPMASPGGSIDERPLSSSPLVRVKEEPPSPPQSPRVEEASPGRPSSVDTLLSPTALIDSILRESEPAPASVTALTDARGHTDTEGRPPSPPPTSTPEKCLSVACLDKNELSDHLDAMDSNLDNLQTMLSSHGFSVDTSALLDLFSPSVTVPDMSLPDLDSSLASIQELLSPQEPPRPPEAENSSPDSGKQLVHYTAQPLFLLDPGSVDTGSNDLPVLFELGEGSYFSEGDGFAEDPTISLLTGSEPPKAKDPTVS

Sequence: TTGTGT
- binding signal (FEV): 1.15 fold enrichment (6-mer frequency, TF over GST control)
- binding signal (ETV5): 1.14 fold enrichment (6-mer frequency, TF over GST control)
- binding signal (HSF1): 1.05 fold enrichment (6-mer frequency, TF over GST control)
- binding signal (SPIC): 1.04 fold enrichment (6-mer frequency, TF over GST control)
- binding signal (ELF4): 1.2 fold enrichment (6-mer frequency, TF over GST control)
- binding signal (ELK4): 1.28 fold enrichment (6-mer frequency, TF over GST control)
- binding signal (ETV2): 1.29 fold enrichment (6-mer frequency, TF over GST control)
- binding signal (ELF3): 1.14 fold enrichment (6-mer frequency, TF over GST control)
- binding signal (CRX): 1.12 fold enrichment (6-mer frequency, TF over GST control)
- binding signal (ETV1): 1.09 fold enrichment (6-mer frequency, TF over GST control)
- binding signal (ERF): 1.4 fold enrichment (6-mer frequency, TF over GST control)
- binding signal (ETV3L): 1.15 fold enrichment (6-mer frequency, TF over GST control)
- binding signal (ETS2): 1.16 fold enrichment (6-mer frequency, TF over GST control)
- binding signal (SPDEF): 1.26 fold enrichment (6-mer frequency, TF over GST control)
- binding signal (ETV7): 1.34 fold enrichment (6-mer frequency, TF over GST control)
- binding signal (ELF5): 1.16 fold enrichment (6-mer frequency, TF over GST control)
- binding signal (ETV3): 1.27 fold enrichment (6-mer frequency, TF over GST control)
- binding signal (ETV6): 1.19 fold enrichment (6-mer frequency, TF over GST control)
